# Assay results from ChEMBL document CHEMBL1201862, “PubChem BioAssay data set” (2004).
# Out of some 400,000 compounds screened, about 2,100 (0.53%) were called active. Not shown: some 14% with an inconclusive outcome. No rule for the calls is given here. For the sample, actives were picked, then their nearest neighbours and some compounds at random.
# Target: Ataxin-2 (Homo sapiens) (UniProt Q99700)
# Experiment: qHTS for Inhibitors of ATXN expression.
# Format: functional
# Ataxin-2 (Homo sapiens), sequence (Q99700 whole entry): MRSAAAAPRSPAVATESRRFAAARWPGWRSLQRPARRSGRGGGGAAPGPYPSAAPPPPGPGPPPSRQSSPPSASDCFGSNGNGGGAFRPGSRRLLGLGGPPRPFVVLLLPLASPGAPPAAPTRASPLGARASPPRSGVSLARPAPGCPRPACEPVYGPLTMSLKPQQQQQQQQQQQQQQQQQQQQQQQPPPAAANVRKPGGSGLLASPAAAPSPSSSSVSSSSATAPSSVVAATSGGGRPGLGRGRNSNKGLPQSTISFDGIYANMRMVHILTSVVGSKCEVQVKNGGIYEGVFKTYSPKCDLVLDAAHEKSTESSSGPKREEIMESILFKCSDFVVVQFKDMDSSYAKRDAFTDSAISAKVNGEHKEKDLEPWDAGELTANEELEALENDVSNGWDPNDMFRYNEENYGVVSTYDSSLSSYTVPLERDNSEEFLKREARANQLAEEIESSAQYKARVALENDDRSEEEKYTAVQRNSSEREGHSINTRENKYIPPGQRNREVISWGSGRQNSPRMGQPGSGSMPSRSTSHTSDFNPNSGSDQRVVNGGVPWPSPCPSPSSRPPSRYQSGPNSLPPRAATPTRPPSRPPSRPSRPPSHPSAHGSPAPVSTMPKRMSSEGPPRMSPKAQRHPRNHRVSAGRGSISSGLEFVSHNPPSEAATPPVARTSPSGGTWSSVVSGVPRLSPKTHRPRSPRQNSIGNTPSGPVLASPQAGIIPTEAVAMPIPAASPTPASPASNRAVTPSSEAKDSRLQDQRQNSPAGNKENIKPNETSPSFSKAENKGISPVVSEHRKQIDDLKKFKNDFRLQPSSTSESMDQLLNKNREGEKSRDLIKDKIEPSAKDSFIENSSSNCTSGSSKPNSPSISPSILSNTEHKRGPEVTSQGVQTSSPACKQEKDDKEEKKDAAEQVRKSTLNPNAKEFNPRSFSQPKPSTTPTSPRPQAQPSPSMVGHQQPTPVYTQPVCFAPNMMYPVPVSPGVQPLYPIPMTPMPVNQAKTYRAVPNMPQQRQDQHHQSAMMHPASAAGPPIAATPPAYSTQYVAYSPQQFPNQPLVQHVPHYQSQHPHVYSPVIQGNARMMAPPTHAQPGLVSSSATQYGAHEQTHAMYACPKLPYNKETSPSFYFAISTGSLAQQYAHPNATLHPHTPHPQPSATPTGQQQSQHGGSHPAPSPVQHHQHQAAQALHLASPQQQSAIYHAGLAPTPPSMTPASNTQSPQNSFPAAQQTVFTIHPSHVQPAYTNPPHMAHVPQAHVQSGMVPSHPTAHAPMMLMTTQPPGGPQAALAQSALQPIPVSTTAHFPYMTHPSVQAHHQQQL
row,Structure (SMILES),Potency
1,CCN(CC)c1cc(C)c2cc(NC(=O)c3cccc(F)c3)ccc2n1,39.8 µM (active)
2,C(=C\c1ccco1)/C1=NN(c2ccccc2)C(c2ccco2)C1 (centres undefined),inactive
3,CCCCCC[n+]1ccccc1C=Cc1ccc(N(C)C)cc1,7.94 µM (active)
4,CCOc1ccc(N2C(=O)/C(=C\NNc3nnc(C)c(O)n3)c3ccccc3C2=O)cc1,inactive
5,O=C(N/N=C/C(Br)=C/c1ccccc1)c1ccncc1,31.6 µM (active)
6,COc1ccc(-n2nc(C)c3onc(C)c3c2=O)cc1,inactive
7,Cc1cccc(C2=NN(c3ccccc3)[C@H](CO)[C@H]2c2ccc(F)cc2)c1,inactive
8,CC1=C(C)C(=O)N(C(C)CCc2ccccc2)C1=O (centres undefined),inactive
9,C#CCOCCOCCOCCNc1nc(N2CCN(C(=O)CCCCCCCCCCNC(=O)[C@@H](CCC(=O)O)n3cc(CCCCCN)nn3)CC2)nc(N2CCN(C(=O)CCCCCCCCCCNC(=O)[C@H](CCCCN)n3cc(C[C@@H](C)CC)nn3)CC2)n1,31.6 µM (active)
10,Cc1ccc2nc3c(cc(C(N)=S)c(=N)n3CCCOC(C)C)c(=O)n2c1,inactive
11,CCCn1c(SCC(=O)NCCCN2CCCC2=O)nc2ccccc2c1=O,inactive
12,O=C(NC(=O)c1c(F)cccc1F)O/N=C1\CCCc2occc21,inactive
13,CC(Oc1ccccc1Cl)C(=O)N(Cc1cccs1)C1CCS(=O)(=O)C1 (centres undefined),inactive
14,O=C(NNc1ccccn1)C(c1ccccc1)c1ccccc1,inactive
15,Cc1cccc(NC(=O)CNC(=O)Cn2ncc(Cl)c(Cl)c2=O)c1C,21.2 µM (active)
16,CC(=O)Nc1ccc(NC(=O)CC2CCCC2)cc1,inactive
17,COC(=O)c1cc(=O)nc(NN=C2c3ccccc3-c3ccccc32)s1,14.1 µM (active)
18,COc1cc(C(=O)O/N=C2/C=CC(=O)C(C)=C2C)cc(OC)c1OC,39.8 µM (active)
19,O=C(O)c1cc(N/N=C/c2cccc3ccccc23)ccc1Cl,inactive
20,CC(C)(C)OC(=O)NCCCCCNC(=O)c1[nH]cnc1C(=O)Nc1cc(Br)ccc1F,39.8 µM (active)
21,Cc1nc(NN)c2c3c(sc2n1)COC(C)(C)C3,inactive
22,Cn1c(=O)[nH]c(=O)c2c1nc(Br)n2Cc1ccc(Cl)cc1,inactive
23,CCOc1ccccc1-n1c(C)cc(C=O)c1C,inactive
24,CCN(CC)c1ccc(C(=C2C=CC(=[N+](CC)CC)C=C2)c2ccc(N(CC)CC)cc2)cc1,10 µM (active)
25,CCCCc1ccc(-c2csc(/C(C#N)=C\c3ccco3)n2)cc1,inactive

row,Structure (SMILES),Potency
1,O=C(CSc1nc(-c2ccccc2)[nH]c1-c1ccccc1)Nc1ccc2c(c1)OCCO2,39.8 µM (active)
2,O=C(Nc1nc2c(s1)CN(Cc1ccccc1)CC2)C1CCCC1,inactive
3,NC(=O)c1sc2nc(-c3ccccc3)c3c(c2c1N)CCCC3,inactive
4,CCCCN(C(=O)CSc1nnc2ccccn12)c1c(N)n(Cc2ccccc2)c(=O)[nH]c1=O,inactive
5,CNC(=O)c1c(NC(=O)c2ccc(S(=O)(=O)N3CCCC(C)C3)cc2)sc2c1CCC2 (centres undefined),inactive
6,CCOC(=O)Cc1csc(N/C=C2/C(=O)N(c3ccccc3C(F)(F)F)C(=O)c3ccccc32)n1,inactive
7,COc1ccc(/C=N/N2C(C)CCCC2C)cc1OC (centres undefined),inactive
8,CC(NC(=O)c1cc2c(=O)n3ccccc3nc2n(CC2CCCO2)c1=N)c1ccccc1 (centres undefined),inactive
9,Cc1ccc(C2=CC(c3ccccc3)n3ncnc3N2)cc1 (centres undefined),inactive
10,COc1ccc(OC)c(S(=O)(=O)Nc2ccc3c(c2)OCCO3)c1,inactive
11,CC(=O)Nc1cc[n+](CC(=O)c2cccc([N+](=O)[O-])c2)cc1,inactive
12,COc1ccc(-c2c(C)c3ccc(O)c(CN4CCN(CCO)CC4)c3oc2=O)cc1OC,inactive
13,COc1cc(/C=C2\CCC/C(=C\c3ccc(O)c(OC)c3)C2=O)ccc1O,35.5 µM (active)
14,CC1(C)C([N+](=O)[O-])C(c2ccc(F)cc2)NC(c2ccc(F)cc2)C1[N+](=O)[O-] (centres undefined),inactive
15,O=C(COC(=O)c1cccnc1O)Nc1ccc(N2CCCCC2)cc1,inactive
16,COc1ccc(C(C)NCCC(c2ccc(OC(C)C)cc2)c2ccccc2OC)cc1 (centres undefined),39.8 µM (active)
17,COc1ccc(-c2csc(-c3cc4ccccc4oc3=N)n2)cc1,inactive
18,Cc1c(C)c2ccc(O[C@@H]3O[C@H](CO)[C@@H](O)[C@H](O)[C@H]3O)c(C)c2oc1=O,inactive
19,Cc1c(CCC(=O)O)c(=O)oc2c(C)c3occ(-c4ccc(Br)cc4)c3cc12,inactive
20,CN(CC(=O)Nc1ccccc1Cl)C(=O)COC(=O)c1nc(Cl)c(Cl)c(Cl)c1Cl,28.2 µM (active)
21,COc1ccc2nc(N3CCC(C)CC3)c(C#N)cc2c1,inactive
22,COc1cccc2sc3cc(NCc4ccc(C)o4)ccc3c(=O)c12,inactive
23,CCCc1cc(=O)oc2cc(O[C@@H]3O[C@H](CO)[C@@H](O)[C@H](O)[C@H]3O)ccc12,inactive
24,Cc1cc(=O)oc2cc(NS(=O)(=O)c3ccccc3)ccc12,inactive
